According to the supplement of paper PMC13380429:

Tested on: Vero E6 infected with SARS-CoV-2
Assay: inhibition of SARS-CoV-2 cytopathic effect; higher = more antiviral protection, active = above 15
Conditions: 48 h

Measured: inhibition of SARS-CoV-2 cytopathic effect

CC(=O)N[C@H]1[C@@H](O)[C@H](O)[C@@H](CO)O[C@@H]1O [N-acetylmannosamine]
inactive: 1 nM 0.48% | 8.33 nM -0.18% | 100 nM -0.61% | 833.33 nM -1.2% | 10000 nM 1.32%

CCC(=O)O[C@@](Cc1ccccc1)(c1ccccc1)[C@@H](C)CN(C)C [levopropoxyphene]
inactive: 1 nM 7.6% | 8.33 nM 2.53% | 100 nM 1.97% | 833.33 nM 0.91% | 10000 nM -3.41%

COc1ccc(CC(C)NCC(O)c2ccc(O)c(NC=O)c2)cc1 (stereo not given) [formoterol]
inactive: 1 nM 0.12% | 8.33 nM 2.33% | 100 nM 1.69% | 833.33 nM 0.54% | 10000 nM 10.8%
